# GC-A act – GC-A (human) enzyme activation. activation, % at 10 µM. P16066. actives 0.14% (n = 370,000). HEK293 GC-A cells, cGMP TR-FRET, EC30 ANP; 0% at EC30 ANP, 100% saturating ANP; in the data active means activation above about 40%
# NPR2 activator – GC-B (human) receptor activation | P20594 | HEK293-GC-B cells, CNP EC30, cGMP TR-FRET; 0% at EC30 CNP, 100% saturating CNP | activation, % at 10 µM | actives 0.11% (n = 370,000) | AID 1920062;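 active means activation at 10 µM reaching about 35% in either raw or pattern-adjusted values, limit read from the data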
# bovine MsrA act – bovine methionine sulfoxide reductase A activation. AID 602163. purified bovine MsrA, absorbance read-out. actives 0.3% (n = 360,000). activation, % at 10.6 µM; in the data active means activation above about 7.5%
# MsrA inh – inhibits bovine methionine sulfoxide reductase A; purified bovine MsrA, absorbance read-out; inhibition, % at 15.5 µM; actives 0.75% (n = 360,000)
# HTR2A ag – agonists of mouse serotonin 5-HT2A receptor (HTR2A). P35363. CHO-K1 mHTR2A beta-arrestin complementation, luminescence; percent of 30 µM serotonin response. activation, % at 7.6 µM. actives 0.66% (n = 360,000). AID 624169;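 active means activation above a run cutoff, the mean activation of all tested compounds plus 3 SD, cut at about 14% in these data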
# MsrA inh confirm – bovine MsrA inhibition, confirmed; inhibition, % at 15.5 µM; shares compounds with MsrA inh; purified bovine MsrA, absorbance read-out; actives 41% (n = 2,300);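 further: coupled to thioredoxin reductase with NADPH and selenocystamine and DMSO as substrate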
# Hits are given with their value; 0 = inactive; - = not tested or not shown. Hits are enriched below; roughly 1.8% of the tested compounds scored in any of these assays. Unless noted, no stated cut-off is given here; in the data, active means inhibition above about 4.5%; inactive means the rest.
SMILES,GC-A act,NPR2 activator,bovine MsrA act,MsrA inh,HTR2A ag,MsrA inh confirm
O=C(COc1ccc2c(-c3ccccc3)cc(=O)oc2c1)NCC1CCC(C(=O)O)CC1 (stereo not given),0,0,0,5.0,0,0
Nc1ccc(-c2nc3c(Cl)cc(N)cc3[nH]2)cc1,0,0,0,5.2,0,0
O=C(O)/C(=C\c1ccc(-c2ccc(F)cc2)o1)c1ccccc1,0,0,0,4.7,0,0
Nc1ccc(-c2nc3ccc(C(=O)O)cc3s2)cc1,0,0,0,5.9,0,7.2
COC(=O)[C@H](C(C)C)N(Cc1cn(Cc2ccccc2)nn1)S(=O)(=O)c1ccccc1Br,0,0,-,-,-,-
Cc1ccc(-n2c(Cc3cccs3)nnc2SCc2ccc([N+](=O)[O-])cc2)cc1,0,0,-,-,-,-
C/C(CCCO)=N/Nc1ccc([N+](=O)[O-])cc1[N+](=O)[O-],0,0,0,14,0,7.0
COc1ccc2c(c1)CCCN2C(=O)C1CCCN(S(=O)(=O)c2cc(OC)ccc2OC)C1 (stereo not given),0,0,-,-,-,-
O=C(N/N=C/c1ccc(O)c([N+](=O)[O-])c1)c1ccncc1,0,0,0,5.6,0,4.9
Cc1[nH]c2ccccc2c1/C=N/NC(=O)c1cccc(F)c1,0,0,0,4.8,0,0
COc1cccc(C2=N/C(=C\N(C)C)C(=O)O2)c1,0,0,0,11,0,7.0
